Laboratory results from PubChem BioAssay (NCATS).
Results filed as inconclusive are left out. A call without a number means that no potency is given here. Active and inactive are the calls of the source. The call rests on the fitted dose curve; in most records, active means well fitted inhibition curve with a large enough effect; inconclusive means small, poorly fitted or top-dose-only effect; inactive means flat fitted curve, though single readings scatter.

How the values were obtained:
[1] = qHTS for identification of novel therapeutic agents for treatment of microphthalmiaassociated transcription factor (MiT) renal cell carcinoma (RCC) (AID 1963991); details: CellTiter-Glo, 48 h, stronger effect = lower value
How it was run: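 Three TFE3-fusion RCC lines (UOK109, UOK124, UOK145), 500 cells/well in complete medium, were treated with MIPE 4.0 compounds for 48 hours at 37 C. Viability was by CellTiter-Glo luminescence, normalized to DMSO (100%) and empty wells (0%); curves fitted over 11 concentrations.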

[2] = qHTS profiling for inhibitors of Plasmodium falciparum proliferation (AID 504749); further: nearly all actives have a fitted effect of over 60% in size; further: potency means the concentration at half of the fitted maximal effect; details: P. falciparum in erythrocytes, SYBR Green DNA, 72 h
How it was run: (§1)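 P. falciparum-infected erythrocytes (0.3% parasitemia, 2.5% hematocrit final) were exposed to compounds for 72 h at 37 C in 5% CO2, then lysed with SYBR Green buffer overnight at room temperature; parasite DNA fluorescence was normalized to artemisinin and DMSO controls.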

3D7 = assay: as above; details: P. falciparum in erythrocytes, SYBR Green DNA, 72 h; series mostly up to 28.7 µM
How it was run: as §1

7G8 = assay: as above; details: P. falciparum in erythrocytes, SYBR Green DNA, 72 h; series mostly up to 28.7 µM
How it was run: as §1

AA1029 = assay: as above; details: P. falciparum in erythrocytes, SYBR Green DNA, 72 h; series mostly up to 28.7 µM
How it was run: as §1

AS120 = assay: as above; details: P. falciparum in erythrocytes, SYBR Green DNA, 72 h; series mostly up to 28.7 µM
How it was run: as §1

ATS189 = assay: as above; details: P. falciparum in erythrocytes, SYBR Green DNA, 72 h; series mostly up to 28.7 µM
How it was run: as §1

ATS95 = assay: as above; details: P. falciparum in erythrocytes, SYBR Green DNA, 72 h; series mostly up to 28.7 µM
How it was run: as §1

C2A = assay: as above; details: P. falciparum in erythrocytes, SYBR Green DNA, 72 h; series mostly up to 28.7 µM
How it was run: as §1

CP185 = assay: as above; details: P. falciparum in erythrocytes, SYBR Green DNA, 72 h; series mostly up to 28.7 µM
How it was run: as §1

[3] = TFE3-RCC UOK109 viability, measured here: UOK109 Z-AUC
[4] = TFE3-RCC viability, measured here: UOK124 Z-AUC
[5] = TFE3-RCC viability, measured here: UOK145 Z-AUC
[6] = at 28.7 µM (top of the series), parasite line A
[7] = at 28.7 µM (top of the series), parasite line B

Compound	z-score [1, 3]	z-score [1, 4]	z-score [1, 5]	activity, negative = inhibition [2, 6]	activity, negative = inhibition [2, 7]	Potency (3D7)	Potency (7G8)	Potency (AA1029)	Potency (AS120)	Potency (ATS189)	Potency (ATS95)	Potency (C2A)	Potency (CP185)	activity, negative = inhibition ([2]; at 12.8 µM (top of the series), parasite line A)	activity, negative = inhibition ([2]; at 12.8 µM (top of the series), parasite line B)	Potency ([2]; parasite line A)	Potency ([2]; parasite line B)
COc1ccccc1N1CCN(CC(O)COc2cccc3ccccc23)CC1 (centres undefined)	0.719	0.448	-1.51	-3.66% (inactive)	-18.8% (inactive)	inactive	11.2 µM (active)	inactive	inactive	inactive	inactive	inactive	inactive				
CC1(C)O[C@H]2CC(=O)OC[C@]23[C@H]2CC[C@@]4(C)[C@H](c5ccoc5)OC(=O)[C@H]5O[C@]54[C@]2(C)C(=O)C[C@@H]13	0.617	0.649	1.11														
CN1C2CCC1CC(OC(=O)C(CO)c1ccccc1)C2 (centres undefined)	0.361	0.456	0.45														
COc1nc(C)nc(Cl)c1NC1=NCCN1	0.168	0.306	0.251			inactive	inactive	inactive	inactive	inactive	inactive	inactive	inactive	1.48% (inactive)	0.89% (inactive)		
CCOC(=O)Nc1ccc(NCc2ccc(F)cc2)nc1N	0.955	0.938	0.317			7.94 µM (active)	10 µM (active)	11.2 µM (active)	12.6 µM (active)	10 µM (active)						7.94 µM (active)	12.6 µM (active)
O=C(C1CCCCC1)N1CC(=O)N2CCc3ccccc3C2C1 (centres undefined)	-4.91	0.786	-3.49														
CC[N+](CC)(CC)CCOc1cccc(OCC[N+](CC)(CC)CC)c1OCC[N+](CC)(CC)CC	0.0594	0.771	-0.103	-0.0275% (inactive)	10.3% (inactive)	inactive	inactive	inactive	inactive	inactive	inactive	inactive	inactive				
CC(C(=O)O)c1cccc(C(=O)c2ccccc2)c1 (centres undefined)	0.978	0.474	0.0276														
Cn1c(=O)c2[nH]cnc2n(C)c1=O	1.09	0.242	0.63	0.326% (inactive)	0.99% (inactive)	inactive	inactive	inactive	inactive	inactive	inactive	inactive	inactive				
NS(=O)(=O)c1cc2c(cc1Cl)NCNS2(=O)=O	0.106	0.843	0.437	1.79% (inactive)	14.1% (inactive)	inactive	inactive	inactive	inactive	inactive	inactive	inactive	inactive				
NCCS(=O)(=O)O	0.929	0.854	0.716	5.98% (inactive)	-25.3% (inactive)	inactive	inactive	inactive	inactive	inactive	inactive	inactive	inactive				
Cc1cn([C@H]2C=C[C@@H](CO)O2)c(=O)[nH]c1=O	0.266	0.139	0.201	2.38% (inactive)	-3.42% (inactive)	inactive	inactive	inactive	inactive	inactive	inactive	inactive	inactive				
CCN1CCCC1CNC(=O)c1cc(S(=O)(=O)CC)c(N)cc1OC (centres undefined)	0.976	0.754	0.815														
O=C(c1ccc(F)cc1)C1CCN(CCn2c(=O)[nH]c3ccccc3c2=O)CC1	0.795	0.577	0.595	5.58% (inactive)	9.97% (inactive)	inactive	5.01 µM (active)	inactive	inactive	inactive	inactive	inactive	inactive				
CN(CCOc1ccc(NS(C)(=O)=O)cc1)CCc1ccc(NS(C)(=O)=O)cc1	0.684	0.913	0.774	1.37% (inactive)	5.56% (inactive)	inactive	inactive	inactive	inactive	inactive	inactive	inactive	inactive				
NC(CO)C(=O)NNCc1ccc(O)c(O)c1O (centres undefined)	0.539	-0.122	0.506														
CC(C)(C)C(=O)Oc1ccc(S(=O)(=O)Nc2ccccc2C(=O)NCC(=O)O)cc1	0.584	0.0353	0.435	-0.829% (inactive)	7.95% (inactive)	inactive	inactive	inactive	inactive	inactive	inactive	inactive	inactive				
C[C@](N)(Cc1ccc(O)c(O)c1)C(=O)O	0.112	-0.114	-0.0394	5.92% (inactive)	-9.27% (inactive)	inactive	inactive	inactive	inactive	inactive	inactive	inactive	inactive				
N[C@@H](Cc1c[nH]c2ccc(O)cc12)C(=O)O	0.236	0.415	0.556	15.9% (inactive)	15.8% (inactive)	inactive	inactive	inactive	inactive	inactive	inactive	inactive	inactive				
